Assay results as given in the supplement of paper PMC6555819.

Experiments:
Test in all cases: PBM binding z-score (relative to random genomic background probes); higher = stronger binding; sequences stand for … in GC…GCGATTGACAGCGTAGAATGAAGG
[1] = tested on: FXR:RXRa (NR concentration 270 nM, RXRa partner concentration 90 nM)
Procedure, shortened: (§1)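 For binding z-scores, the reference was random background probes on custom Agilent 4×180K protein-binding microarrays. These arrays were incubated 1 h with ligand-free nuclear receptor dimers in PBS pH 7.4, 2% milk, 0.02% Triton X-100, 1 mM DTT, 0.2 mg/mL BSA and 0.4 mg/ml salmon testes DNA. Fluorescence was scanned after antibody detection of each partner (one per run) and regression-normalized.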

[2] = tested on: LXRa:RXRa (NR concentration 270 nM, RXRa partner concentration 90 nM)
Procedure, shortened: as §1

[3] = tested on: LXRa homodimer (NR concentration 270 nM)
Procedure, shortened: as §1

[4] = tested on: LXRb:RXRa (NR concentration 270 nM, RXRa partner concentration 90 nM)
Procedure, shortened: as §1

[5] = tested on: LXRb homodimer (NR concentration 270 nM)
Procedure, shortened: as §1

[6] = tested on: PPARa:RXRa (NR concentration 270 nM, RXRa partner concentration 90 nM)
Procedure, shortened: as §1

[7] = tested on: PPARg:RXRa (NR concentration 180 nM, RXRa partner concentration 90 nM)
Procedure, shortened: as §1

[8] = tested on: PPARg:RXRa 270nM:90nM, anti-RXR (NR concentration 270 nM, RXRa partner concentration 90 nM)
Procedure, shortened: as §1

[9] = tested on: PPARg:RXRa 30nM:10nM, anti-RXR (NR concentration 30 nM, RXRa partner concentration 10 nM)
Procedure, shortened: as §1

[10] = tested on: PPARg:RXRa 90nM:30nM, anti-RXR (NR concentration 90 nM, RXRa partner concentration 30 nM)
Procedure, shortened: as §1

[11] = tested on: PPARg:RXRa DBDmut IVT, anti-RXR (DBD mutation: RXRa K156A/R161A, NR concentration 270 nM, RXRa partner concentration 90 nM)
Procedure, shortened: as §1

[12] = tested on: PPARg:RXRa IVT, anti-PPARg (NR concentration 270 nM, RXRa partner concentration 90 nM)
Procedure, shortened: as §1

[13] = tested on: PPARg DBDmut:RXRa IVT, anti-PPARg (DBD mutation: PPARg1 K132A/R137A, NR concentration 270 nM, RXRa partner concentration 90 nM)
Procedure, shortened: as §1

[14] = tested on: PPARg DBDmut IVT, anti-PPARg (DBD mutation: PPARg1 K132A/R137A, NR concentration 270 nM)
Procedure, shortened: as §1

[15] = tested on: PPARg homodimer (NR concentration 180 nM)
Procedure, shortened: as §1

[16] = tested on: PXR:RXRa (NR concentration 270 nM, RXRa partner concentration 90 nM)
Procedure, shortened: as §1

[17] = tested on: PXR homodimer (NR concentration 270 nM)
Procedure, shortened: as §1

[18] = tested on: RARa:RXR (NR concentration 270 nM, RXRa partner concentration 90 nM)
Procedure, shortened: as §1

[19] = tested on: RARa homodimer (NR concentration 270 nM)
Procedure, shortened: as §1

[20] = tested on: RARb:RXRa (NR concentration 270 nM, RXRa partner concentration 90 nM)
Procedure, shortened: as §1

GGAACGAGGGCAGAGTTGATAGCATCTGTCGACG
PBM binding z-score [1]: -0.283 | PBM binding z-score [2]: -0.148 | PBM binding z-score [3]: -0.653 | PBM binding z-score [4]: -0.244 | PBM binding z-score [5]: -0.788 | PBM binding z-score [6]: 2.39 | PBM binding z-score [7]: 4.04 | PBM binding z-score [8]: 5.15 | PBM binding z-score [9]: 3.38 | PBM binding z-score [10]: 4.85 | PBM binding z-score [11]: 2.1 | PBM binding z-score [12]: 2.85 | PBM binding z-score [13]: 0.19 | PBM binding z-score [14]: -0.602 | PBM binding z-score [15]: 0.635 | PBM binding z-score [16]: -0.0229 | PBM binding z-score [17]: -0.145 | PBM binding z-score [18]: -0.365 | PBM binding z-score [19]: -0.977 | PBM binding z-score [20]: 1.68

TCTGCTAGGTCAACGATGGTCCGCTAATCTGCTA
PBM binding z-score [1]: 2.99 | PBM binding z-score [2]: 2.08 | PBM binding z-score [3]: -0.377 | PBM binding z-score [4]: 1.02 | PBM binding z-score [5]: -0.262 | PBM binding z-score [6]: 3 | PBM binding z-score [7]: 2.07 | PBM binding z-score [8]: 2.75 | PBM binding z-score [9]: 1.9 | PBM binding z-score [10]: 2.22 | PBM binding z-score [11]: 4.07 | PBM binding z-score [12]: 4 | PBM binding z-score [13]: -0.429 | PBM binding z-score [14]: 0.0666 | PBM binding z-score [15]: 0.694 | PBM binding z-score [16]: 0.998 | PBM binding z-score [17]: -0.847 | PBM binding z-score [18]: 1.91 | PBM binding z-score [19]: -0.449 | PBM binding z-score [20]: 3.91

AATACAGGGTCATCGAAGGCCAGAGTACGCACAG
PBM binding z-score [1]: 6.84 | PBM binding z-score [2]: 6.3 | PBM binding z-score [3]: 1.75 | PBM binding z-score [4]: 4.59 | PBM binding z-score [5]: 1.53 | PBM binding z-score [6]: 5.67 | PBM binding z-score [7]: 6.5 | PBM binding z-score [8]: 6.11 | PBM binding z-score [9]: 2.56 | PBM binding z-score [10]: 4.66 | PBM binding z-score [11]: 2.6 | PBM binding z-score [12]: 4.19 | PBM binding z-score [13]: 1.28 | PBM binding z-score [14]: 0.988 | PBM binding z-score [15]: 2.16 | PBM binding z-score [16]: 5.22 | PBM binding z-score [17]: 0.967 | PBM binding z-score [18]: 4.45 | PBM binding z-score [19]: 0.641 | PBM binding z-score [20]: 4.32

GCTGCTAGGACAACTGATGGTCAGCTAAAGCTCG
PBM binding z-score [1]: -0.547 | PBM binding z-score [2]: -0.859 | PBM binding z-score [3]: -0.672 | PBM binding z-score [4]: -1.14 | PBM binding z-score [5]: -1.05 | PBM binding z-score [6]: -1.94 | PBM binding z-score [7]: -0.0624 | PBM binding z-score [8]: -0.895 | PBM binding z-score [9]: -0.952 | PBM binding z-score [10]: -1.12 | PBM binding z-score [11]: 0.688 | PBM binding z-score [12]: -0.573 | PBM binding z-score [13]: -1.55 | PBM binding z-score [14]: -1.57 | PBM binding z-score [15]: -1.24 | PBM binding z-score [16]: -1.1 | PBM binding z-score [17]: -1.66 | PBM binding z-score [18]: -1.08 | PBM binding z-score [19]: -1.4 | PBM binding z-score [20]: 0.341

TCGAGTAGGTTAACAATGGGGCATTCAGCTTTCT
PBM binding z-score [1]: 0.324 | PBM binding z-score [2]: 3.77 | PBM binding z-score [3]: -0.204 | PBM binding z-score [4]: 1.79 | PBM binding z-score [5]: -0.704 | PBM binding z-score [6]: 1.59 | PBM binding z-score [7]: 0.576 | PBM binding z-score [8]: 1.22 | PBM binding z-score [9]: 1.31 | PBM binding z-score [10]: 1.29 | PBM binding z-score [11]: 3.65 | PBM binding z-score [12]: 2.78 | PBM binding z-score [13]: 0.124 | PBM binding z-score [14]: 0.191 | PBM binding z-score [15]: 0.25 | PBM binding z-score [16]: 0.403 | PBM binding z-score [17]: -0.277 | PBM binding z-score [18]: 0.753 | PBM binding z-score [19]: -0.553 | PBM binding z-score [20]: 0.976

AGAAGGAGGTTATTAAGATCAGGGAATTGCGGTC
PBM binding z-score [1]: 1.12 | PBM binding z-score [2]: 1.36 | PBM binding z-score [3]: 0.522 | PBM binding z-score [4]: 1.46 | PBM binding z-score [5]: 0.654 | PBM binding z-score [6]: 2.01 | PBM binding z-score [7]: 1.01 | PBM binding z-score [8]: 1.31 | PBM binding z-score [9]: 0.314 | PBM binding z-score [10]: 0.827 | PBM binding z-score [11]: 2 | PBM binding z-score [12]: 1.6 | PBM binding z-score [13]: 0.512 | PBM binding z-score [14]: -0.349 | PBM binding z-score [15]: 1.37 | PBM binding z-score [16]: 1.2 | PBM binding z-score [17]: 1.24 | PBM binding z-score [18]: 0.985 | PBM binding z-score [19]: 1.65 | PBM binding z-score [20]: 1.26

CCTACTGGGGCAGAAAGGTTACCATACCATCCGG
PBM binding z-score [1]: 0.253 | PBM binding z-score [2]: 0.567 | PBM binding z-score [3]: 0.201 | PBM binding z-score [4]: 0.837 | PBM binding z-score [5]: -0.839 | PBM binding z-score [6]: 2.14 | PBM binding z-score [7]: 2.05 | PBM binding z-score [8]: 2.74 | PBM binding z-score [9]: 0.989 | PBM binding z-score [10]: 2.22 | PBM binding z-score [11]: 3 | PBM binding z-score [12]: 4 | PBM binding z-score [13]: 0.246 | PBM binding z-score [14]: -0.987 | PBM binding z-score [15]: 1.63 | PBM binding z-score [16]: 0.791 | PBM binding z-score [17]: -0.188 | PBM binding z-score [18]: 1.85 | PBM binding z-score [19]: 0.396 | PBM binding z-score [20]: 1.87
